Screens: PubChem, The Scripps Research Institute Molecular Screening Center
This is a sample that favours compounds with a hit; in the whole collection about 0.9% have one here.
SRC2 TRFRET art: flags TR-FRET format artefacts in PPARgamma SRC-2 recruitment agonist screen. 200,000 tested, 0.4% active. AID 1049. TR-FRET artefact counter-screen; active compounds read high. TR-FRET ratio at 8 µM
PPARg SRC1 recr: PPARgamma-driven SRC-1 recruitment agonism. P37231. PPARgamma-SRC-1 coactivator recruitment biochemical assay. activation, % at 8 µM. 200,000 tested, 0.41% active; in the data active means activation above about 19%
SRC1 TRFRET art: flags TR-FRET format artefacts in PPARgamma SRC-1 recruitment agonist screen. TR-FRET detection artefact counter-screen, emission ratio; active compounds read high. TR-FRET ratio at 8 µM. AID 1051. 99,000 tested, 0.34% active; in the data active means TR-FRET ratio above about 2300
PPARg SRC2 recr: agonists of SRC-2 recruitment by human PPARgamma; activation, % at 8 µM; PPARgamma LBD-SRC-2 recruitment, biochemical; P37231; 200,000 tested, 0.34% active; in the data active means activation above about 22%
PPARg SRC3 recr: agonists of human PPARgamma SRC-3 coactivator recruitment. biochemical PPARgamma/SRC-3 coactivator recruitment assay. activation, % at 8 µM. 200,000 tested, 0.26% active; in the data active means activation above about 23%
SRC3 TRFRET art: TR-FRET artefact, counter-screen to PPARgamma/SRC-3 agonist assay; PPARgamma/SRC-3 format; active compounds read high; TR-FRET ratio at 8 µM; 99,000 tested, 0.39% active; AID 1048
PPARg SRC2 conf: human PPARgamma SRC-2 recruitment agonism, confirmation; AID 1297; activation, % at 8 µM; biochemical SRC-2 recruitment by PPARgamma; 790 tested, 52% active; shares compounds with PPARg SRC3 recr; in the data active means activation above about 22%
PPARg SRC1 ag: human PPARgamma SRC-1 recruitment agonism, confirmation; PPARgamma–SRC-1 coactivator recruitment biochemical assay; AID 1300; 790 tested, 43% active; activation, % at 8 µM; shares compounds with PPARg SRC3 recr; in the data active means activation above about 20%
PPARg SRC3 ag: human PPARgamma SRC-3 recruitment agonism, confirmation; shares compounds with PPARg SRC3 recr; biochemical PPARgamma-SRC-3 coactivator recruitment, agonist mode; activation, % at 8 µM; 790 tested, 29% active; AID 1301; in the data active means activation above about 24%
Target sequence (P37231 whole entry, looked up): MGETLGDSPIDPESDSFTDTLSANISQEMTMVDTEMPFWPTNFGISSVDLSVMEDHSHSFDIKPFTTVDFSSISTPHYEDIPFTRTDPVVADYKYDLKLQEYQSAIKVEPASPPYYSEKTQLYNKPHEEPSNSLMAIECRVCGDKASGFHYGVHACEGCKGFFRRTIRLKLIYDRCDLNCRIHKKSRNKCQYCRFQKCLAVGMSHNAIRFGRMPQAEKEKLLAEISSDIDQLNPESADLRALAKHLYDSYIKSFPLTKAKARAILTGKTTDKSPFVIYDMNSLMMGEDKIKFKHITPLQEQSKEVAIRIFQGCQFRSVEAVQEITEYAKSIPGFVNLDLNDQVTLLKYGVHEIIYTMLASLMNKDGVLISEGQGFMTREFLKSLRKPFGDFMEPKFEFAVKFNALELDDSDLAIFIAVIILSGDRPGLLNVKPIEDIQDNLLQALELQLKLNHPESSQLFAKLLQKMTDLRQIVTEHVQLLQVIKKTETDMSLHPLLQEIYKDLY
Target sequence (Q9Y6Q9 whole entry, looked up): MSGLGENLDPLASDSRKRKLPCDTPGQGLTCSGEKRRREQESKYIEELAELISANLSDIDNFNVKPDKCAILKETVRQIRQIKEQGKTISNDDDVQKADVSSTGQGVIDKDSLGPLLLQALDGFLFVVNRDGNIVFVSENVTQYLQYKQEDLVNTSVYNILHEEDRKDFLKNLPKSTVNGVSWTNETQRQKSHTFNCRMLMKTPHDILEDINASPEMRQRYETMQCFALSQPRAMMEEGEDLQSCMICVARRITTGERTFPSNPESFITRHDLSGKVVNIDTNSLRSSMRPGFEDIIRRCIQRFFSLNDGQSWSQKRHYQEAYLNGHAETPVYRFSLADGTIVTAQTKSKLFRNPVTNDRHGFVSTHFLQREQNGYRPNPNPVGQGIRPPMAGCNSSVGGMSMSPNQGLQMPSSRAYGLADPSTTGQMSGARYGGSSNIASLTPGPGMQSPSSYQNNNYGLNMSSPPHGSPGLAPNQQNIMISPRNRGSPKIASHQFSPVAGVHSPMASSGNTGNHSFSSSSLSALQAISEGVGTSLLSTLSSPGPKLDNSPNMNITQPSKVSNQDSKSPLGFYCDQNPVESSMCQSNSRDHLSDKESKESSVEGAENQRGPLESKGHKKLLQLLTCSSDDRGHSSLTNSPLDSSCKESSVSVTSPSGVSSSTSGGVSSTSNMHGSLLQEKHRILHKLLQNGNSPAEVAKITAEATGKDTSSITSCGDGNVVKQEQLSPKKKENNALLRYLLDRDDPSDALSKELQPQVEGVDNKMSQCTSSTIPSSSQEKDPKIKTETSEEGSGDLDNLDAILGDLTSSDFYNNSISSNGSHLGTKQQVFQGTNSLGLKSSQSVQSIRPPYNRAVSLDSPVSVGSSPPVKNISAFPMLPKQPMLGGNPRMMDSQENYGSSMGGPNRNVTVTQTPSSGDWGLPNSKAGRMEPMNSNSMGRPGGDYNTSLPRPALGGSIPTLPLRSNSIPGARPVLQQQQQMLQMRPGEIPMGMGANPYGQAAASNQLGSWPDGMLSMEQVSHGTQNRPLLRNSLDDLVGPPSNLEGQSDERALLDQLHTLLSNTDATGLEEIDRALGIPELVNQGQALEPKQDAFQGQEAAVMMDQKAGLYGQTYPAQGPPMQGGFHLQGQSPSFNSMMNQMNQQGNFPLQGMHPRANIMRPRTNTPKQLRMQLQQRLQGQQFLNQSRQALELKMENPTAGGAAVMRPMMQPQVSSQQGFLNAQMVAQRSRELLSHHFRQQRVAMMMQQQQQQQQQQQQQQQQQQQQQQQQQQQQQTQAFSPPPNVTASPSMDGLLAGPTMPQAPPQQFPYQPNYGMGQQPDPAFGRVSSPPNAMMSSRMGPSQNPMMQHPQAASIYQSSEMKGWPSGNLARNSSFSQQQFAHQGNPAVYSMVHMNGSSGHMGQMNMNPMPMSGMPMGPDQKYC
Numbers stand for hits. Unless noted, no stated cut-off is given here; in the data, active means TR-FRET ratio above about 2000; inactive means the rest.

What do the screens show for `COC(=O)c1cc(-c2ccc3c(c2)OCO3)nc2ccccc12`?
SRC2 TRFRET art: inactive; PPARg SRC1 recr: inactive; SRC1 TRFRET art: inactive; PPARg SRC2 recr: inactive; PPARg SRC3 recr: inactive; SRC3 TRFRET art: inactive

Results for CN(CCCNC(=O)CSc1cc(=O)n(C)c2ccc(Cl)cc12)Cc1ccccc1 ?
SRC2 TRFRET art: 2374; PPARg SRC1 recr: 50.6; SRC1 TRFRET art: 3259; PPARg SRC2 recr: 57.6; PPARg SRC3 recr: 46.4; SRC3 TRFRET art: 3068; PPARg SRC2 conf: 39.6; PPARg SRC1 ag: 24.2; PPARg SRC3 ag: inactive

Results for Cc1ccc(NS(=O)(=O)c2ccc(Cl)c(C(=O)Nc3ccccc3-c3nc4ccccc4[nH]3)c2)cc1C ?
SRC2 TRFRET art: inactive; PPARg SRC1 recr: inactive; SRC1 TRFRET art: inactive; PPARg SRC2 recr: inactive; PPARg SRC3 recr: inactive; SRC3 TRFRET art: inactive

Results for O=C(NCCC1=CCCCC1)Nc1ccc2nsnc2c1 ?
SRC2 TRFRET art: inactive; PPARg SRC1 recr: 27.6; SRC1 TRFRET art: inactive; PPARg SRC2 recr: 26.7; PPARg SRC3 recr: inactive; SRC3 TRFRET art: inactive; PPARg SRC2 conf: inactive; PPARg SRC1 ag: inactive; PPARg SRC3 ag: inactive

Results for O=C(O)c1ccccc1C(=O)c1ccc2c(c1)N(Cc1ccc(Cl)c(Cl)c1)C(=O)CO2 ?
SRC2 TRFRET art: inactive; PPARg SRC1 recr: inactive; SRC1 TRFRET art: inactive; PPARg SRC2 recr: inactive; PPARg SRC3 recr: inactive; SRC3 TRFRET art: inactive

What do the screens show for `Cc1ccc(C)c(SCC(=O)NCc2ccco2)c1`?
SRC2 TRFRET art: inactive; PPARg SRC1 recr: inactive; PPARg SRC2 recr: inactive; PPARg SRC3 recr: inactive

What do the screens show for `CCN(CC)c1c(-c2ccccc2)c2cc(C)ccc2[nH]c1=O`?
SRC2 TRFRET art: inactive; PPARg SRC1 recr: inactive; SRC1 TRFRET art: inactive; PPARg SRC2 recr: inactive; PPARg SRC3 recr: inactive; SRC3 TRFRET art: inactive

Results for CSc1nc2ccc3nc(NC(=O)c4ccc(Cl)s4)sc3c2s1 ?
SRC2 TRFRET art: inactive; PPARg SRC1 recr: inactive; PPARg SRC2 recr: inactive; PPARg SRC3 recr: inactive

How did O=[N+]([O-])c1ccc(-c2ccc(C=Nc3cccc4ccccc34)o2)cc1 do in these assays?
SRC2 TRFRET art: inactive; PPARg SRC1 recr: inactive; PPARg SRC2 recr: inactive; PPARg SRC3 recr: inactive

How did CCn1c(=O)cc(SCC(=O)Nc2ccc(OC)c(OC)c2)c2ccccc21 do in these assays?
SRC2 TRFRET art: 2203; PPARg SRC1 recr: 20; PPARg SRC2 recr: 42; PPARg SRC3 recr: 34; PPARg SRC2 conf: 48; PPARg SRC1 ag: 33; PPARg SRC3 ag: 32

Results for NC(=O)c1sc2nc(-c3ccco3)ccc2c1N ?
SRC2 TRFRET art: inactive; PPARg SRC1 recr: inactive; PPARg SRC2 recr: inactive; PPARg SRC3 recr: 30; PPARg SRC2 conf: inactive; PPARg SRC1 ag: inactive; PPARg SRC3 ag: inactive

What do the screens show for `CSCCCNC(=S)N(C)CC(=O)Nc1ccc(C)cc1`?
SRC2 TRFRET art: inactive; PPARg SRC1 recr: inactive; SRC1 TRFRET art: inactive; PPARg SRC2 recr: inactive; PPARg SRC3 recr: inactive; SRC3 TRFRET art: inactive

Results for COc1cccc(C2/C(=C(\O)c3ccc(OC)c(OC)c3)C(=O)C(=O)N2c2cc(C)on2)c1 (configuration not stated) ?
SRC2 TRFRET art: inactive; PPARg SRC1 recr: inactive; PPARg SRC2 recr: 29; PPARg SRC3 recr: 28; PPARg SRC2 conf: 24; PPARg SRC1 ag: inactive; PPARg SRC3 ag: inactive

Results for COc1ccc2[nH]c3c(=S)nc[nH]c3c2c1 ?
SRC2 TRFRET art: 2492; PPARg SRC1 recr: 26; SRC1 TRFRET art: 2593; PPARg SRC2 recr: 34; PPARg SRC3 recr: 23; SRC3 TRFRET art: 2527; PPARg SRC2 conf: inactive; PPARg SRC1 ag: inactive; PPARg SRC3 ag: inactive

Results for COc1ccc(Br)cc1CNc1ccc(O)cc1 ?
SRC2 TRFRET art: inactive; PPARg SRC1 recr: inactive; PPARg SRC2 recr: 23; PPARg SRC3 recr: inactive; PPARg SRC2 conf: inactive; PPARg SRC1 ag: inactive; PPARg SRC3 ag: inactive

Results for CC(=O)Oc1cc2cccc(OC(C)=O)c(=O)c2c(OC(C)=O)c1OC(C)=O ?
SRC2 TRFRET art: inactive; PPARg SRC1 recr: inactive; SRC1 TRFRET art: inactive; PPARg SRC2 recr: inactive; PPARg SRC3 recr: inactive; SRC3 TRFRET art: inactive; PPARg SRC2 conf: inactive; PPARg SRC1 ag: inactive; PPARg SRC3 ag: inactive

How did O=c1oc2cc(O)c(Cl)cc2c2ccccc12 do in these assays?
SRC2 TRFRET art: 4246; PPARg SRC1 recr: 59; SRC1 TRFRET art: 3291; PPARg SRC2 recr: 102; PPARg SRC3 recr: 54; SRC3 TRFRET art: 4295; PPARg SRC2 conf: 55; PPARg SRC1 ag: 34; PPARg SRC3 ag: 39

What do the screens show for `CCN(CC)c1ccc(/C=C(/C#N)c2nc3ccc(C)cc3[nH]2)c(OC(C)C)c1`?
SRC2 TRFRET art: inactive; PPARg SRC1 recr: inactive; PPARg SRC2 recr: inactive; PPARg SRC3 recr: inactive

What do the screens show for `O=Cc1ccc(OCC(=O)N2CCOCC2)cc1`?
SRC2 TRFRET art: inactive; PPARg SRC1 recr: inactive; SRC1 TRFRET art: inactive; PPARg SRC2 recr: inactive; PPARg SRC3 recr: inactive; SRC3 TRFRET art: inactive

How did Cc1ccc2nc(NC(=S)NC(=O)c3ccco3)sc2c1 do in these assays?
SRC2 TRFRET art: 2308; PPARg SRC1 recr: 22; SRC1 TRFRET art: 2516; PPARg SRC2 recr: 29; PPARg SRC3 recr: inactive; SRC3 TRFRET art: 2144; PPARg SRC2 conf: 56; PPARg SRC1 ag: 44; PPARg SRC3 ag: 37

Results for COc1cc(C2C(C(C)=O)=C(O)C(=O)N2CCc2c[nH]c3ccccc23)ccc1O (configuration not stated) ?
SRC2 TRFRET art: inactive; PPARg SRC1 recr: 19; PPARg SRC2 recr: inactive; PPARg SRC3 recr: inactive; PPARg SRC2 conf: inactive; PPARg SRC1 ag: inactive; PPARg SRC3 ag: inactive

Results for Cc1ccc(C)c(N2CCN(C(=O)c3ccc(Cn4c(=S)[nH]c5ccc(N6CCOCC6)cc5c4=O)cc3)CC2)c1 ?
SRC2 TRFRET art: 3479; PPARg SRC1 recr: 26.0; SRC1 TRFRET art: 4039; PPARg SRC2 recr: inactive; PPARg SRC3 recr: 28.1; SRC3 TRFRET art: 3971; PPARg SRC2 conf: inactive; PPARg SRC1 ag: inactive; PPARg SRC3 ag: inactive

How did Cc1cc2cc(CNC(=O)c3ccc(S(=O)(=O)N4CCCCC4)cc3)ccc2n1C do in these assays?
SRC2 TRFRET art: 4697; PPARg SRC1 recr: 83.3; PPARg SRC2 recr: 74.5; PPARg SRC3 recr: 111.0; PPARg SRC2 conf: 173.0; PPARg SRC1 ag: 143.3; PPARg SRC3 ag: 101.9
